Sampled rows, rich in hits. Any-hit rate of the full collection: about 17%.
TDP1 cell noCPT: qHTS for Inhibitors of human tyrosyl-DNA phosphodiesterase 1 (TDP1): qHTS in cells in absence of CPT; 15% of 420,000 active; Potency, µM (doses to about 46.2 µM), for inactives: at the highest dose activity change, negative = growth inhibition, hits mostly inhibitors; DT40 Tdp1-/- hTDP1 cells, no CPT, ATP luminescence, 48 h; also: % is scaled to controls: 0 for no effect and ±100 for the full control effect; nearly all actives have a fitted effect of over 55% in size
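Readout: luminescence from CellTiter-Glo after 30 min in the dark at RT. Cells: DT40 Tdp1-/- with stable hTDP1, 400/well. Exposure: compounds alone, ≥48 hr, 37 °C.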
TDP1 inh: TDP1 (human) enzyme inhibition; recombinant TDP1, AlphaScreen DNA substrate cleavage; Potency, µM (titrated, usually from 130 µM), for inactives: at the top dose activity change, negative = inhibition, actives largely listed as inhibitors; 0.28% of 350,000 active; also: % is scaled to controls: 0 for no effect and ±100 for the full control effect; nearly all actives have a fitted effect of over 40% in size
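Compounds were preincubated with Tdp1 (1 nM final) for 15 min at room temperature before substrate (15 nM final) started a 5 min reaction; beads (10 ug/ml final) were then added for 10 min before AlphaScreen detection.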
ClpP mod: qHTS Assay for Activators of ClpP. ATP-dependent Clp protease proteolytic subunit (Bacillus subtilis (strain 168)), P80244. purified B. subtilis ClpP, FRET peptide cleavage, 20 min. Potency, µM (titrated, usually from 57.5 µM), inactives show at the top dose activity change, negative = active. 1.9% of 340,000 active. AID 651965, 2013; active = well fitted falling curve with a large enough effect; inconclusive = small, poorly fitted or top-dose-only effect; inactive = no such curve, though single readings can be large or run the other way; also: the source files actives as falling curves though it sought activators and does not explain the sign; nearly all actives have a fitted effect of over 65% in size
Target sequence (P80244 whole entry, looked up): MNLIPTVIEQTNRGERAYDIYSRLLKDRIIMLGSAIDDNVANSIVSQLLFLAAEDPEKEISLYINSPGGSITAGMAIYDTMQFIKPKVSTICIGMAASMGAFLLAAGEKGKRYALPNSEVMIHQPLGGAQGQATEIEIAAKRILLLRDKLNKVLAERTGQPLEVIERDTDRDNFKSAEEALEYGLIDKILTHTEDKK
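Purified B. subtilis ClpP, 10 microg/mL final in Tris/HCl pH8 with KCl, BSA, glycerol and Tween-20, cleaved an Abz/nitrotyrosine-quenched decapeptide. Fluorescence (ex 320, em 430) was read at 0 and 20 min at room temperature. Delta was normalized to 5.8 microM ADEP and DMSO/no-enzyme controls.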
DT40 TDP1 CPT: DT40-hTDP1 cell growth loss with CPT; chicken DT40 Tdp1-/-;hTDP1 cells + 20 nM CPT, ATP luminescence, 48 h; Potency, µM (top dose mostly 46.2 µM), for the others: at the top dose activity change, negative = growth inhibition, most hits filed as inhibitors; 12% of 420,000 active; also: % is scaled to controls: 0 for no effect and ±100 for the full control effect; nearly all actives have a fitted effect of over 55% in size
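Chicken DT40 Tdp1-/- cells complemented with human TDP1, 400 cells/well, exposed to compounds plus 20 nM camptothecin for at least 48 h at 37 C; viability read as ATP content by CellTiter-Glo luminescence.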
* = called active by the depositor; ? = inconclusive; · = no result shown; [ ] = another dose, or the depositor's remark. Unless noted, calls follow the shape of the dose curve; as a rule, active = well fitted curve in the direction sought with a large enough effect; inconclusive = small, poorly fitted or top-dose-only effect, or another doubt; inactive = no such curve, though single readings can be large; an effect the other way counts as inactive or inconclusive. Potency is read from the fitted curve at half-maximal effect.

SMILES | TDP1 cell noCPT | TDP1 inh | ClpP mod | DT40 TDP1 CPT
CCn1c2ccccc2c(=O)c2ccccc21 | -15% | -6% | 3% | ?
COc1cc(C)c(NC(=O)COc2ccc3c(c2)CCC3)cc1OC | ? | 0% | 2% | 23µM*
CC(=O)/C(N=Nc1cc2c(c([N+](=O)[O-])c1C)C(C)(C)CC2(C)C)=C(\C)O | 18µM* | 8% | -1% | ?
CC(=O)Nc1cccc(S(=O)(=O)Nc2ccc(C)c(C)c2)c1 | · | 1% | · | ·
Cc1cc(C)cc(NS(=O)(=O)c2ccc(NC(=S)NC(=O)c3ccc(Br)o3)cc2)c1 | 16µM* | 5% | -3% | 16µM*
Cc1cc(Br)ccc1NC(=O)c1sc2ncnc(N3CCN(c4ccccn4)CC3)c2c1C | 2.6µM* | 1% | -14% | 10µM*
CC(C)C(NS(=O)(=O)c1ccc2c(c1)oc(=O)n2C)C(=O)NCCc1ccc(Cl)cc1 (stereo not given) | -15% | 3% | 0% | -6%
O=C(OC1CCOC1=O)c1cc(-c2ccc(Br)cc2)nc2ccccc12 (stereo not given) | -18% | 1% | ? | -4%
COc1ccc2nc(C)cc(Nc3ccccc3O)c2c1 | ? | 1% | 0% | 23µM*
CCCCn1c(N)c(N(CC(C)C)C(=O)CN2C(=O)NC3(CCC(C(C)(C)CC)CC3)C2=O)c(=O)[nH]c1=O (stereo not given) | -24% | · | 1% | -16%
CCC(=O)N(CC)C1=C(O)c2ccccc2C(=O)C1=O | 8.2µM* | 6% | 3% | 4.6µM*
O=C(COc1ccccc1C(=O)Nc1ccccc1)Nc1ccc2ccccc2c1 | 20µM* | · | ? | ?
CC(=O)c1c(C)[nH]c(C(=O)CN(C)CC(=O)Nc2ccccc2Cl)c1C | 21µM* | 3% | · | ?
CC(=O)NCCNc1nc(-c2c(C)noc2C)nc2ccccc12 | 17% | · | · | 20%
CCOC(=O)C1CCCN(C(=O)c2cnn(-c3ncc4c(n3)-c3ccccc3CCC4)c2C2CC2)C1 (stereo not given) | -21% | · | · | 11%
Cn1c2ccccc2c(=O)c2cc(C#Cc3ccc(N)cc3)ccc21 | ? | · | -4% | ?
CCCCCCCn1c2c(c(=N)c3ccccc31)CCC2 | 0.58µM* | 8% | 4% | 0.52µM*
CCCCC1=CC2=C(c3ccco3)C(=O)C(C)(OC(=O)c3ccc(OC)cc3)C(=O)C2=CN1C1CC1 (stereo not given) | -24% | 14%[12.3 µM] | 0% | ?
Cc1cc(NC(=O)NC2(C(F)(F)F)Oc3ccc(Cl)cc3O2)no1 (stereo not given) | 18µM* | -4% | 2% | 18µM*
COc1cc(/C=C2\SC(=S)N(CCC(=O)Nc3cccc(O)c3)C2=O)cc(OC)c1OC | 16µM* | · | 0% | ?
O=C(COc1ccccc1)Nc1ccc(N2CCN(C(=O)c3ccco3)CC2)cc1 | -27% | 3% | · | 0%
O=C(Cc1ccc(OCCc2ccccc2)cc1)NO | ? | · | 1% | ?
c1csc(CNc2ncnc3cc(-c4ccc5c(c4)OCO5)ccc23)c1 | · | -9% | · | ·
COc1ccccc1NC(=O)c1cccc(NC(=O)c2ccco2)c1 | ? | 4% | 0% | -23%
Cc1nc2ccccc2n1Cc1ccc(Br)cc1 | 6.5µM* | · | · | 5.8µM*
SMILES | TDP1 cell noCPT | TDP1 inh | ClpP mod | DT40 TDP1 CPT
CCOc1ccc(NC(=O)c2oc3ccccc3c2NC(=O)COc2cccc(OC)c2)cc1 | -12% | 9% | 33% | -1%
COc1cccc(-c2sc3ccc(OC)cc3c2-c2ccc(O)cc2)c1 | ? | 0% | 28µM* | ?
Cc1ccc(Cc2cnc(NC(=O)C3Cc4ccc(C)cc4C(=O)O3)s2)cc1 (stereo not given) | · | -4% | 0% | ·
COc1ccccc1C(=O)COC(=O)c1ccc(N(C)C)cc1 | 18µM* | 4% | -4% | ?
COc1cccc(-n2c(SCC(=O)Nc3cc(C)on3)nc3c([nH]c4ccccc43)c2=O)c1 | ? | -5% | -21% | ?
FC(F)(F)c1cccc(Cl)c1 | · | 10% | · | ·
COc1ccc(-c2nc(CS(=O)(=O)CC(=O)NCCc3cc(OC)ccc3OC)c(C)o2)cc1 | 23µM* | 7% | -13% | ?
CCN(CC(F)(F)C(F)F)S(=O)(=O)c1ccc(NC(=O)OC)cc1 | 16µM* | 5% | 1% | 26µM*
O=C1Nc2ccccc2C1C(C[N+](=O)[O-])c1ccccn1 (stereo not given) | -16% | · | 0% | -3%
CC(C)(C)c1ccc(C(=O)C2CCCN(C(=O)c3ccccn3)C2)cc1 (stereo not given) | ? | · | 3% | 9.2µM*
O=C(Cn1ncc(Cl)c(Cl)c1=O)Nc1ccc2c(c1)OCO2 | 3.3µM* | -7% | 1% | 7.3µM*
OC(c1cccc(Cl)c1)c1nc(-c2ccccc2)cs1 (stereo not given) | -19% | · | -4% | ?
CCOc1ccccc1NC(=O)C(OC(=O)c1cc(C)oc1C)c1ccccc1 (stereo not given) | 18µM* | 5% | · | ?
CCOC(=O)c1sc(N(Cc2ccccc2)C(=O)COC(=O)c2ccccc2O)nc1C | ? | -1% | -7% | -28%
CC(C)(c1ccc(O)c([N+](=O)[O-])c1)c1ccc(O)c([N+](=O)[O-])c1 | -6% | · | · | 4%
CCOC(=O)/C(C#N)=C\c1cc(C)n(-c2ccccc2)c1C | ? | 6% | -6% | ?
O=C(NC1CCCCC1)c1cc2nc(-c3ccco3)cc(C(F)(F)F)n2n1 | 18µM* | 5% | -13% | 21µM*
CCOC(=O)N1CCN(C(=O)C2CCCN(Cc3nc(-c4ccc(Cl)cc4)oc3C)C2)CC1 (stereo not given) | 5.8µM* | 3% | -2% | 9.2µM*
